Test results as given in the supplement of paper PMC13094657.
± gives the standard deviation of the averaged measurements.

What was measured:
[1] = system: MDA-MB-231; assay: cell viability relative to vehicle unstimulated control (fraction); higher = more viable cells; conditions: pre-treatment time: 18 h then 24 h IFNg/TNF
[2] = system: MDA-MB-231; assay: kynurenine production, fold change vs DMSO IFNg/TNF control; higher = more kynurenine produced (less inhibition); conditions: pre-treatment time: 18 h then 24 h IFNg/TNF
In short: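 After trichloroacetic acid and p-dimethylaminobenzaldehyde treatment, supernatants were read at 492 nm, with 0–100 μM standards. These came from MDA-MB-231 cells (7 × 10^4/well, 96-well plates) pre-treated 18 h with natural products in 0.1% DMSO and then exposed 24 h to IFNγ (1 U/ml) and TNF (6.25 ng/ml) at 37°C. Values for kynurenine production are fold changes over same-plate cytokine-stimulated vehicle wells, averaged over duplicate plates in the first screening round.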
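For cell viability relative to vehicle unstimulated control in this document: viability of the cells left after supernatant collection, read with Deep Blue dye added for 4 h, as absorbance at 570 nm minus 600 nm.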

SMILES | cell viability [1] | kynurenine production [2]
C/C=C(\C)C(=O)O[C@H]1[C@H](O)[C@]2(COC(C)=O)[C@H](O)C[C@]3(C)C(=CC[C@@H]4[C@@]5(C)CC[C@H](O[C@@H]6O[C@H](C(=O)O)[C@@H](O[C@@H]7O[C@H](CO)[C@@H](O)[C@H](O)[C@H]7O)[C@H](O)[C@H]6O[C@@H]6O[C@H](CO)[C@@H](O)[C@H](O)[C@H]6O)[C@](C)(CO)[C@@H]5CC[C@]43C)[C@@H]2CC1(C)C [Isoescin IA] (compound dose: 10 uM) | 1.001 ± 0.0061 | 0.779 ± 0.12
CC(=O)OCC1=C[C@@H]2OC(=O)C3=CO[C@@H](O[C@@H]4O[C@H](CO)[C@@H](O)[C@H](O)[C@H]4O)[C@H]1[C@@H]32 [Asperuloside] (compound dose: 10 uM) | 0.983 ± 0.03 | 0.923 ± 0.15
CC12CCC(C1)C(C)(C)C2O (stereo unspecified) [Fenchyl alcohol] (compound dose: 10 uM) | 1.03 ± 0.041 | 0.817 ± 0.31
CC1(C)C(O[C@@H]2OC[C@@H](O)[C@H](O)[C@H]2O)CC[C@]23CC24CC[C@]2(C)[C@@H]([C@@]5(C)CC[C@@H](C(C)(C)O)O5)[C@H](O)C[C@@]2(C)C4C[C@@H](O[C@@H]2O[C@H](CO)[C@@H](O)[C@H](O)[C@H]2O)C13 (stereo partly specified) [Astragaloside IV] (compound dose: 10 uM) | 1.05 ± 0.022 | 0.878 ± 0.068
CC(C)=CCC[C@](C)(O)[C@H]1CC[C@]2(C)[C@@H]1[C@H](O)C[C@@H]1[C@@]3(C)CC[C@H](O)C(C)(C)[C@@H]3[C@@H](O[C@@H]3O[C@H](CO)[C@@H](O)[C@H](O)[C@H]3O[C@@H]3O[C@H](CO)[C@@H](O)[C@H](O)[C@H]3O)C[C@]12C [Ginsenoside Rf] (compound dose: 10 uM) | 0.9642 ± 0.0068 | 0.749 ± 0.17
COc1ccc([C@H]2OC[C@H]3[C@@H]2CO[C@H]3c2ccc(O[C@@H]3O[C@H](CO)[C@@H](O)[C@H](O)[C@H]3O)c(OC)c2)cc1OC [Phillyrin] (compound dose: 10 uM) | 0.978 ± 0.024 | 0.866 ± 0.16
CC(C)=CC/C=C(/C)[C@H]1CC[C@@]2(C)[C@@H]1[C@@H](O)CC1[C@@]3(C)CCC(O[C@@H]4O[C@H](CO)[C@@H](O)[C@H](O)[C@H]4O)C(C)(C)C3CC[C@]12C (stereo partly specified) [Ginsenoside Rh3] (compound dose: 10 uM) |  | 0.858 ± 0.029
C=C(C)[C@@H]1CC[C@@H](C)[C@@H]2CCC(C)=C[C@@H]21 [Amorpha-4,11-diene] (compound dose: 10 uM) | 1.01 ± 0.06 | 0.961 ± 0.19
C[C@@]12CCc3occc3[C@H]1CC[C@@]13C[C@@H](CC[C@H]12)[C@@](O)(CO)C3 [Cafestol] (compound dose: 10 uM) | 1.03 ± 0.067 | 0.75 ± 0.4
CC1CCC(C(C)C)C(O)C1 [(1R,2S,5R)-(-)-menthol] (compound dose: 10 uM) | 0.935 ± 0.035 | 0.806 ± 0.069
C[C@@H]1CC[C@@]2(OC1)O[C@H]1C[C@H]3[C@@H]4CC=C5C[C@@H](O)C[C@@H](O)[C@]5(C)[C@H]4CC[C@]3(C)[C@H]1[C@@H]2C [Ruscogenin] (compound dose: 10 uM) | 1.01 ± 0.037 | 1.32 ± 0.2
COC(=O)C1=CO[C@@H](O[C@@H]2O[C@H](CO)[C@@H](O)[C@H](O)[C@H]2O)[C@@H]2[C@@]3(C)O[C@H]3[C@@H](O)[C@]12O [Sesamoside] (compound dose: 10 uM) | 0.9746 ± 0.0057 | 0.928 ± 0.12
C[C@@H]1C(=O)O[C@H]2C[C@@]34O[C@@H]5OC(=O)[C@H](O)[C@@]56[C@H](C(C)(C)C)[C@H](O)C(OC3=O)[C@]64[C@]21O (stereo partly specified) [Ginkgolide J] (compound dose: 10 uM) | 0.962 ± 0.014 | 0.875 ± 0.023
CC(=O)OC1CCC2(C)C(CCC3(C)C2CC=C2C4C(C)C(C)CCC4(C(=O)O)CCC23C)C1(C)C (stereo unspecified) [Ursolic acid acetate] (compound dose: 10 uM) | 1.11 ± 0.14 | 0.771 ± 0.053
COC(=O)C1=CO[C@@H](O[C@@H]2O[C@H](CO)[C@@H](O)[C@H](O)[C@H]2O)[C@H]2[C@@H]1C(=O)C[C@@H]2C [Verbenalin] (compound dose: 10 uM) | 0.953 ± 0.052 | 0.834 ± 0.12
C=C(CCC=C(C)C)[C@H]1CC[C@]2(C)[C@@H]1[C@H](O)C[C@@H]1[C@@]3(C)CC[C@H](O)C(C)(C)[C@@H]3[C@@H](O[C@@H]3O[C@H](CO)[C@@H](O)[C@H](O)[C@H]3O)C[C@]12C [Ginsenoside Rk3] (compound dose: 10 uM) | 0.96 ± 0.035 | 0.81 ± 0.11
